NPSR antagonist: antagonists of human neuropeptide S receptor cAMP signaling; Q6W5P4; CHO-NPSR cells, cAMP TR-FRET, antagonist mode; Potency, µM (highest dose often 38.3 µM), actives largely listed as inhibitors; actives 1% (n = 220,000); AID 1461; further: nearly all actives have a fitted effect of over 50% in size
12-hLO inh: 12-hLO (ALOX12) enzyme inhibition; P18054; purified 12-hLO, xylenol orange hydroperoxide absorbance; Potency, µM (titrated, usually from 57.1 µM), hits mostly inhibitors; actives 0.12% (n = 150,000); AID 1452; further: nearly all actives have a fitted effect of over 55% in size
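150 nM 12hLO, 25 mM Hepes pH 7.0 + 0.01% Triton X-100; cpd preinc 15 min RT; 40 uM arachidonic acid, 30 min RT; Fe-XO 30 min; A573/A405 ratio as read-out.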
IMPase Li inh: cell-permeable IMPase inhibitors with lithium potentiation; Potency, µM (doses to about 59.4 µM), usual class: inhibitors; CHO-M1 cells, IP1 TR-FRET (IP-One), carbachol + lithium; actives 0.35% (n = 210,000); AID 1457;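 further: IP1 builds up when IMPase is blocked and the TR-FRET signal falls; nearly all actives have a fitted effect of over 50% in size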
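Readout is a homogeneous TR-FRET IP1 immunoassay (Ex 320, Em 665 and 620), where raised cytosolic IP1 lowers signal. Cells were CHO-M1 treated 30 min at 37C with test compounds plus a little lithium; AC50 values came from Hill-equation fitting.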
HPGD inh: blocks human HPGD enzyme activity | P15428 | purified HPGD, NADH fluorescence kinetic, PGE2 substrate | Potency, µM, usual class: inhibitors | actives 4.3% (n = 150,000) | AID 894; active means well fitted inhibition curve with a large enough effect, not every such curve was filed as active; inconclusive means small, poorly fitted or top-dose-only effect, or another doubt; inactive means no such curve, though single readings can be large or run the other way
Target sequence (P15428 whole entry, looked up): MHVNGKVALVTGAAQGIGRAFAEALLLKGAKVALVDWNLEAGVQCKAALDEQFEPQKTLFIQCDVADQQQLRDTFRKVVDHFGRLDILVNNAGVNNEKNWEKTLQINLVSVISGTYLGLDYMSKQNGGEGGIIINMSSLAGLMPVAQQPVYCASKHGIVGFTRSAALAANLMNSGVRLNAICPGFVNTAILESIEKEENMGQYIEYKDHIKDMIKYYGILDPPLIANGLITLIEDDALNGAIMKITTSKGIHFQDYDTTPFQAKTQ
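NADH formation kinetics: reaction with 30 uM PGE2 and 1 mM NAD+ (final), 20 nM enzyme, Tris-HCl pH 8 with Tween 20, after 15 min compound preincubation at room temperature. Fluorescence change, last versus first of five reads.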
ALDH1A1 inh: blocks purified human ALDH1A1 activity | P00352 | Purified ALDH1A1, NADH fluorescence, propionaldehyde substrate | Potency, µM (top dose mostly 75.3 µM), most hits filed as inhibitors | actives 7.3% (n = 220,000) | AID 1030; active means well fitted inhibition curve with a large enough effect, not every such curve was filed as active; inconclusive means small, poorly fitted or top-dose-only effect, or another doubt; inactive means no such curve, though single readings can be large or run the other way
IMPase inh: cell-permeable inhibitors of inositol monophosphatase (IMPase); P97697; CHO-M1 cells, IP1 accumulation, HTRF TR-FRET ratio; inhibition (IP1 accumulation), % at 46.1 µM; 120,000 tested, under 10 active; AID 901; active means well fitted curve in the direction sought with a large enough effect in the signal ratio, not every such curve was filed as active; inconclusive means small, poorly fitted or top-dose-only effect, or a change in a side signal; inactive means no such curve, though single readings can be large or run the other way; the % refers to the signal ratio;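 further: cells stimulated with carbachol in lithium chloride buffer; higher means more IMPase inhibition seen as more IP1 and lower FRET ratio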
Target sequence (P97697 whole entry, looked up): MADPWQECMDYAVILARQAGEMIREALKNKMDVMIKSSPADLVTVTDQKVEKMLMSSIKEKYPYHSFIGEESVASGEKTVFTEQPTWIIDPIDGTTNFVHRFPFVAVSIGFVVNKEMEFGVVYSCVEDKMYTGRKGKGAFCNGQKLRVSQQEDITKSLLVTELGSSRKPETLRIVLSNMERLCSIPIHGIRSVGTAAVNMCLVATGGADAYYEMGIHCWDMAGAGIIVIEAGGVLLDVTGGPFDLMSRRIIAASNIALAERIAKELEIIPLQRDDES
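Elevated IP1 in lysates lowers TR-FRET signal (665/620 ratio and 620 channel reported). Cells were CHO-M1, given carbachol (50 uM as added) plus 50mM LiCl, pH 7.4, 30 min, 37C; compounds titrated up to 46 uM; AC50 by Hill equation.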
Numbers stand for hits; n = inactive; u = inconclusive; x = no result given; [ ] = another dose, or the depositor's remark. Hits are enriched below; roughly 8.9% of the tested compounds scored in any of these assays. Unless noted, the call rests on the fitted dose curve; in most records, active means well fitted curve in the direction sought with a large enough effect; inconclusive means small, poorly fitted or top-dose-only effect, or another doubt; inactive means no such curve, though single readings can be large; an effect the other way counts as inactive or inconclusive.

SMILES	NPSR antagonist	12-hLO inh	IMPase Li inh	HPGD inh	ALDH1A1 inh	IMPase inh
CCN(CC)S(=O)(=O)c1cccc(-c2nnc(SC(C)C#N)n2Cc2ccccc2)c1 (centres undefined)	n	n	n	n	7.9µM	n
N#Cc1cccc(NC(=O)CC2CCCCC2)c1	n	n	n	n	n	n
CN(C)c1cccc(O)c1	x	n	n	n	8.9µM	x
O=C(CNC(=S)NC(=O)c1ccccc1Br)c1ccccc1	n	x	n	x	17.8µM	x
CC(=O)c1ccc(-n2nnnc2SCC(=O)Nc2sc(C)c(C)c2C#N)cc1	n	n	n	n	18µM	n
COC(=O)c1cc(COc2ccc3ccc(=O)oc3c2)c(C)o1	n	n	n	u	u	n
Cc1ccc2nc(SCC(=O)NCc3ccco3)[nH]c2c1	n	n	n	n	n	n
Cc1nnc(SCC(=O)N2c3ccccc3CC2C)s1 (centres undefined)	n	n	n	n	n	n
NC(=O)Nc1ccc(Cl)cc1	n	x	x	x	x	x
Cc1ccc(C(=O)NNC(=O)CCC(=O)Nc2cc(C)on2)cc1	n	n	n	n	n	x
CCOc1cc(C(=O)NC(=S)Nn2cnnc2)cc(OCC)c1OCC	n	x	n	x	11µM	x
CC12CCC(C(=O)NCc3ccc4c(c3)OCO4)(OC1=O)C2(C)C (centres undefined)	n	n	n	32µM	u	n
COc1cc(/C=N/Nc2nc(Nc3ccccc3)nc(-n3nc(C)cc3C)n2)cc(OC)c1OC	n	n	n	u	n	x
CCC(=O)Nc1cccc(NC(=S)NC(=O)c2ccccc2)c1	n	n	n	n	u	x
COCCNC(=S)NN(c1ccccc1)c1ccccc1	n	x	n	x	32µM	x
O=C(NCc1ccccc1Cl)C1CCCN(S(=O)(=O)c2cnc[nH]2)C1 (centres undefined)	n	n	n	n	n	n
O=C(c1ccc(Cl)cc1)N1CCC(O)(CSc2ccc(Cl)cc2Cl)CC1	u	n	n	n	22.4µM	n[1.84 µM]
COc1cc(/C=C/C(C)=O)cc(OC)c1OC	n	n	n	n	n	n
CN1CCN(S(=O)(=O)c2ccc(NC(=O)C3CCCCC3)cc2)CC1	n	n	n	n	n	n
COCCNC(=O)CCCn1c(=O)c2cc(OC)c(OC)cc2n(CC(=O)c2cccc(OC)c2)c1=O	n	x	n	x	n	x
Cc1onc(-c2cccc(Cl)c2Cl)c1C(=O)O/N=C(\N)c1ccc([N+](=O)[O-])o1	u	x	x	x	5µM	x
O=C(COC(=O)c1ccc2c(c1Cl)C(=O)c1ccccc1C2=O)NC1CCCCC1	n	n	n	6.3µM	n	x
Cc1csc(NC(=O)CSc2nc(C(C)C)nc3c2c(=O)n(C)c(=O)n3C)n1	n	n	n	n	n	n
Cc1[nH]n(-c2ccccc2)c(=O)c1C(C[N+](=O)[O-])c1ccc(Br)cc1 (centres undefined)	n	n	n	u	22.4µM	n
CC(C)C(=O)NC(=S)Nc1sc2c(c1C(N)=O)CCCC2	n	n	n	14.1µM	7.08µM	x
SMILES	NPSR antagonist	12-hLO inh	IMPase Li inh	HPGD inh	ALDH1A1 inh	IMPase inh
CCOC(=O)CNCCC(=O)c1ccc(Br)cc1	n	n	n	u	0.282µM	x
Cc1oc(C)c2c(=O)ccc3c(c12)OC(N)=C(C#N)C3c1ccccc1Cl (centres undefined)	10µM	n	n	n	25µM	n
COCc1cc(C)nc(SCC[N+](C)(C)CC(=O)Nc2ccccc2)c1C#N	n	x	n	x	n	x
Cc1ccc(C)n1-c1ccc(C(=O)NCC2CCCO2)cc1 (centres undefined)	n	n	n	8.9µM	n	n
Cc1sc(NC(=O)CSc2nnnn2C2CCCC2)c(C#N)c1C	n	n	x	x	u	n
O=C1N(c2ccccc2)C[C@@H]2C[C@@H](c3cccc4c3OCO4)N3CCC[C@@]123	n	x	n	x	n	x
CN(C)C(=S)Nc1nc2ccccc2s1	u	x	n	x	7.9µM	x
Cc1ccccc1C(=O)NC(=S)NCCc1ccccc1	n	u	n	n	11µM	x
O=C(Cn1cnc2sc(-c3ccccc3)cc2c1=O)NCc1ccco1	n	n	n	16µM	u	n

Assay outcomes from PubChem BioAssay.
